Among the test systems are SK-MEL-2 melanoma; EKVX NSCLC; SN12C renal; UO-31 renal; TK-10 renal; ACHN renal; CAKI-1 renal; A498 renal; CCRF-CEM leukemia; SR leukemia; RPMI-8226 leukemia; OVCAR-8 ovarian; OVCAR-5 ovarian; OVCAR-4 ovarian; SK-OV-3 ovarian; IGROV1 ovarian; OVCAR-3 ovarian; HS 578T breast; NCI/ADR-RES ovarian; MOLT-4 leukemia.
Assay in all cases: NCI-60 one-dose screen, 48 h (100 = growth as untreated, 0 = no growth, -100 = all killed)
What all share (conditions): 10 µM unless noted

This is part of a sample that, as a whole, favours compounds with a hit. Of some 83,000 tested, about 20% had one in any assay.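 Percent growth is the endpoint: 0 to 100 indicates growth inhibition (40 means 60% inhibition), 0 means no net growth, and negative values indicate cell death.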 Unmarked numbers belong to inactive results. Active and inactive are the calls of the source. Rule for the calls: active = growth percent below 10; inactive = the rest.

`Clc1cc(Cl)cc(Nc2ccc3cc(OCCCN4CCOCC4)ccc3n2)c1`: the growth in the assay on SK-MEL-2 melanoma was 63.9%; in the assay with EKVX NSCLC, 69.3%; in the assay on SN12C renal, 60.1%; in the assay on UO-31 renal it was 26.5%; in the assay with TK-10 renal it was 47%; with ACHN renal it was 42%. Moreover, the growth is 75.3% in the assay on CAKI-1 renal; 51% in the assay on A498 renal; 12.9% with CCRF-CEM leukemia; 1.31% (active) in the assay with SR leukemia; -2.42% (active) in the assay on RPMI-8226 leukemia; 44.4% in the assay with OVCAR-8 ovarian. Besides, the growth in the assay with OVCAR-5 ovarian is 65.7%; in the assay with OVCAR-4 ovarian, 46.8%; in the assay with SK-OV-3 ovarian it was 67.4%; with IGROV1 ovarian it was 58%; in the assay with OVCAR-3 ovarian, 60%; with HS 578T breast it was 25%. The growth with NCI/ADR-RES ovarian was 51%.

Consider `COC(=O)c1ccc(C2Nc3ccc(S(=O)(=O)Nc4ccc(C)c(C)c4)cc3C3OCCC23)cc1` (configuration not stated), for which the growth in the assay on SK-MEL-2 melanoma is 93.4%; with EKVX NSCLC, 57.9%; in the assay on SN12C renal, 85.3%; in the assay with UO-31 renal, 74.9%; with TK-10 renal it was 90.4%; in the assay with ACHN renal it was 89.4%. Also, the growth in the assay with CAKI-1 renal is 75%; in the assay on A498 renal, 74.3%; with CCRF-CEM leukemia, 74.2%; in the assay with MOLT-4 leukemia, 60.6%; with OVCAR-8 ovarian, 92%; with OVCAR-5 ovarian, 95.7%. Also, the growth in the assay on OVCAR-4 ovarian is 82.8%; in the assay with SK-OV-3 ovarian, 92%; with IGROV1 ovarian it was 84.4%; in the assay with OVCAR-3 ovarian, 79.1%; in the assay with HS 578T breast, 100%; in the assay with NCI/ADR-RES ovarian, 88.5%.

`C=C1C(=O)O[C@H]2[C@H]1CC/C(CNC(=O)/C=C/c1ccc(Cl)cc1Cl)=C\CC[C@@]1(C)O[C@@H]21`: the growth is -13.8% (active) with SK-MEL-2 melanoma; -35.8% (active) with EKVX NSCLC; -43.4% (active) in the assay with SN12C renal; -90.2% (active) with UO-31 renal; -88.8% (active) in the assay on TK-10 renal; -79.9% (active) in the assay with ACHN renal. Besides, the growth in the assay on CAKI-1 renal was -31.2% (active); in the assay on A498 renal it was -3.46% (active); in the assay on CCRF-CEM leukemia, -30.7% (active); in the assay on SR leukemia it was -28.8% (active); in the assay on RPMI-8226 leukemia, -33.1% (active); with OVCAR-8 ovarian, -28.7% (active). The growth is -31.9% (active) in the assay with OVCAR-5 ovarian; -52.7% (active) in the assay with OVCAR-4 ovarian; 20.3% with SK-OV-3 ovarian; -32.7% (active) in the assay with IGROV1 ovarian; -100% (active) with OVCAR-3 ovarian; -4.31% (active) in the assay on HS 578T breast. Besides, the growth in the assay on NCI/ADR-RES ovarian was 2.07% (active).

Consider `CC(C)(C)C(CCc1ccc(Cl)cc1)N1CCN(C2CCCCC2)CC1` (configuration not stated), for which the growth with SK-MEL-2 melanoma was 72.9%; in the assay on EKVX NSCLC, 70.1%; with SN12C renal, 45.7%; with UO-31 renal it was 32.6%; with TK-10 renal, 96.2%; with ACHN renal, 51.3%. Besides, the growth in the assay with CAKI-1 renal is 35.8%; in the assay with A498 renal, 78%; in the assay on CCRF-CEM leukemia, 25.9%; with SR leukemia it was -13.2% (active); in the assay with RPMI-8226 leukemia it was 24.4%; in the assay on OVCAR-8 ovarian, 60.3%. Besides, the growth is 60.2% in the assay with OVCAR-5 ovarian; 42.6% with OVCAR-4 ovarian; 59.9% in the assay with SK-OV-3 ovarian; 62.8% in the assay on IGROV1 ovarian; 41.6% with OVCAR-3 ovarian; 68.9% in the assay on HS 578T breast. Further, the growth in the assay on NCI/ADR-RES ovarian is 60.6%.

In the case of `O=c1c2cc(F)ccc2sc2c(NCCN3CCCCC3)nc3ccccc3c12`, the growth is 98.7% in the assay on SK-MEL-2 melanoma; 61% in the assay on EKVX NSCLC; 48.6% in the assay with SN12C renal; 27.1% in the assay on UO-31 renal; 77.7% in the assay on TK-10 renal; 42.7% in the assay on ACHN renal. The growth in the assay with CAKI-1 renal is 38.6%; in the assay with A498 renal it was 61.6%; with CCRF-CEM leukemia it was 44.3%; with MOLT-4 leukemia, 27.5%; with OVCAR-8 ovarian, 57.6%; in the assay on OVCAR-5 ovarian, 69.3%. The growth in the assay on SK-OV-3 ovarian is 78.8%; with IGROV1 ovarian, 27.3%; with HS 578T breast, 56%; with NCI/ADR-RES ovarian, 67.1%.

In the case of `COc1cccc(-c2nn(-c3ccccc3)cc2-c2ccnc(NCCCNC(=O)c3ccc(F)cc3)c2)c1`, the growth was 51.6% with SK-MEL-2 melanoma; 44.5% with EKVX NSCLC; 62.6% with SN12C renal; 40.5% in the assay on UO-31 renal; 57.8% in the assay on TK-10 renal; 71% in the assay on ACHN renal. The growth in the assay with CAKI-1 renal is 52.4%; with A498 renal it was 31%; in the assay on CCRF-CEM leukemia, 38.6%; in the assay with SR leukemia, -14.2% (active); with RPMI-8226 leukemia it was 38.2%; in the assay with OVCAR-8 ovarian it was 45.9%. The growth in the assay on OVCAR-5 ovarian is 85.4%; with OVCAR-4 ovarian it was 42.1%; in the assay on SK-OV-3 ovarian, 48.2%; in the assay on IGROV1 ovarian, 47.5%; in the assay with OVCAR-3 ovarian, 37.7%; in the assay on HS 578T breast, 61.4%. The growth with NCI/ADR-RES ovarian was 14.4%.

For the compound `C[C@]12CC[C@@H]3c4cc(OC(F)F)c(O)cc4CC[C@H]3[C@@H]1CC[C@@H]2OS(N)(=O)=O`, the growth with SK-MEL-2 melanoma was 42.1%; with EKVX NSCLC, 24.6%; with SN12C renal, 44.2%; in the assay with UO-31 renal it was 38.2%; with TK-10 renal it was 93.2%; in the assay with ACHN renal it was 50.7%. In addition, the growth in the assay on CAKI-1 renal was 34.5%; in the assay with A498 renal it was -7.08% (active); with CCRF-CEM leukemia it was 16.6%; with MOLT-4 leukemia it was 25.3%; in the assay with OVCAR-8 ovarian, 39.3%; with OVCAR-5 ovarian, 57.5%. Moreover, the growth with OVCAR-4 ovarian is 67.7%; with SK-OV-3 ovarian, 39.7%; with IGROV1 ovarian, 37.1%; in the assay on OVCAR-3 ovarian, -0.18% (active); with HS 578T breast, 32.5%; in the assay on NCI/ADR-RES ovarian, 12.5%.

In the case of `Fc1ccc(CNc2c3ccccc3nc3ccccc23)cc1F`, the growth in the assay on SK-MEL-2 melanoma is 89.4%; with EKVX NSCLC, 35.4%; in the assay with SN12C renal, 29.7%; with UO-31 renal, 15.6%; with TK-10 renal, 51.1%; with ACHN renal, 19.3%. The growth is 25.3% in the assay with CAKI-1 renal; 9.78% (active) with A498 renal; 41.5% in the assay with CCRF-CEM leukemia; 17% in the assay on SR leukemia; 26.9% with RPMI-8226 leukemia; 32.1% with OVCAR-8 ovarian. In addition, the growth in the assay on OVCAR-5 ovarian was 44.6%; in the assay with OVCAR-4 ovarian, 35.4%; in the assay with SK-OV-3 ovarian, 55.7%; in the assay with IGROV1 ovarian, 22.8%; in the assay on OVCAR-3 ovarian it was 68.9%; in the assay with HS 578T breast it was 64.8%. Moreover, the growth in the assay on NCI/ADR-RES ovarian was 27.6%.

The record behind these values is PubChem BioAssay (NCI).
